Measured values from PubChem BioAssay (NCI).
This is part of a sample that, as a whole, favours compounds with a hit. Of some 83,000 tested, about 20% had one in any assay.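 Interpretation: 100, growth as untreated; towards 0, rising growth inhibition; 0, no net growth; 0 to -100, cell death. Compounds scoring below 10 were considered active.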 Calls of active or inactive are those of the source.

Experiments:
Assay in all cases: NCI-60 one-dose screen, 48 h (100 = growth as untreated, 0 = no growth, -100 = all killed)
HCT-15 colon = details: 10 µM unless noted
HT29 colon = details: 10 µM unless noted
SNB-75 CNS = details: 10 µM unless noted
SNB-19 CNS = details: 10 µM unless noted
U251 CNS = details: 10 µM unless noted
PC-3 prostate = details: 10 µM unless noted
SK-MEL-5 melanoma = details: 10 µM unless noted
UACC-62 melanoma = details: 10 µM unless noted
LOX IMVI melanoma = details: 10 µM unless noted
SK-MEL-28 melanoma = details: 10 µM unless noted
SK-MEL-2 melanoma = details: 10 µM unless noted
EKVX NSCLC = details: 10 µM unless noted
SN12C renal = details: 10 µM unless noted
UO-31 renal = details: 10 µM unless noted
TK-10 renal = details: 10 µM unless noted
ACHN renal = details: 10 µM unless noted
CAKI-1 renal = details: 10 µM
CCRF-CEM leukemia = details: 10 µM unless noted
MOLT-4 leukemia = details: 10 µM unless noted

Measured: growth

CC1(C)CC[C@]2(C(=O)N3CCCN(CC#N)CC3)CC[C@]3(C)C(=CC[C@@H]4[C@@]5(C)CC[C@H](O)C(C)(C)[C@@H]5CC[C@]43C)[C@H]2C1
inactive: HCT-15 colon 19.1% | HT29 colon 34.7% | SNB-75 CNS 90.5% | SNB-19 CNS 78.3% | U251 CNS 56.1% | PC-3 prostate 26.7% | SK-MEL-5 melanoma 32.2% | UACC-62 melanoma 54.6% | SK-MEL-28 melanoma 72% | SK-MEL-2 melanoma 76.8% | EKVX NSCLC 91.2% | SN12C renal 59.6% | UO-31 renal 63.7% | TK-10 renal 81.7% | ACHN renal 59% | CAKI-1 renal 43.7% | CCRF-CEM leukemia 18.2% | MOLT-4 leukemia 19.1%
active: LOX IMVI melanoma -83.7%

O=c1[nH]c(CNc2ccc(NCc3c(-c4ccccc4)no[n+]3[O-])cc2)nc2c1cnn2-c1ccccc1
inactive: HCT-15 colon 71.2% | HT29 colon 92% | SNB-75 CNS 76.1% | SNB-19 CNS 94% | U251 CNS 85.5% | PC-3 prostate 63.3% | SK-MEL-5 melanoma 39% | UACC-62 melanoma 52.5% | LOX IMVI melanoma 63.6% | SK-MEL-28 melanoma 85.3% | SK-MEL-2 melanoma 77.2% | EKVX NSCLC 51.3% | SN12C renal 78.9% | UO-31 renal 55.9% | TK-10 renal 102% | ACHN renal 70.4% | CAKI-1 renal 55.1% | CCRF-CEM leukemia 57.9% | MOLT-4 leukemia 44%

N#C/C(=C\c1ccc(Cl)cc1Cl)C(N)=O
inactive: HCT-15 colon 87.7% | HT29 colon 106% | SNB-75 CNS 90.2% | SNB-19 CNS 97.6% | U251 CNS 95.5% | PC-3 prostate 92.5% | SK-MEL-5 melanoma 101% | UACC-62 melanoma 96.8% | LOX IMVI melanoma 97.3% | SK-MEL-28 melanoma 112% | SK-MEL-2 melanoma 106% | EKVX NSCLC 105% | SN12C renal 98.3% | UO-31 renal 94.4% | TK-10 renal 102% | ACHN renal 101% | CAKI-1 renal 90.8% | CCRF-CEM leukemia 89.7% | MOLT-4 leukemia 109%

Oc1ccc(CSc2nnc(-c3cnccn3)o2)c2cccnc12
inactive: HCT-15 colon 13.8% | HT29 colon 25.2% | SNB-75 CNS 26.5% | SNB-19 CNS 18.1% | U251 CNS 18.5% | PC-3 prostate 15.2% | UACC-62 melanoma 15% | LOX IMVI melanoma 17.5% | SK-MEL-28 melanoma 37.6% | EKVX NSCLC 19.3% | TK-10 renal 35.3% | CCRF-CEM leukemia 18.1% | MOLT-4 leukemia 16.9%
active: SK-MEL-5 melanoma -38.5% | SK-MEL-2 melanoma -2.52% | SN12C renal 7.45% | UO-31 renal 6.71% | ACHN renal 0.457% | CAKI-1 renal 2.13%

NC(=O)C(=Cc1ccc(Cl)cc1)C(N)=O
inactive: HCT-15 colon 36.6% | HT29 colon 77.4% | SNB-75 CNS 62.4% | SNB-19 CNS 77.9% | U251 CNS 68.7% | PC-3 prostate 70.4% | SK-MEL-5 melanoma 95.4% | UACC-62 melanoma 85.3% | LOX IMVI melanoma 57.4% | SK-MEL-28 melanoma 70% | SK-MEL-2 melanoma 87.3% | EKVX NSCLC 59.8% | SN12C renal 45.3% | UO-31 renal 57.6% | TK-10 renal 67.9% | ACHN renal 59.4% | CAKI-1 renal 49.2% | CCRF-CEM leukemia 57% | MOLT-4 leukemia 74.6%

COc1ccc2c(c1)c(-c1nnc(N)nc1-c1cn(C)c3ccccc13)cn2C
inactive: HCT-15 colon 87% | HT29 colon 96% | SNB-75 CNS 42.9% | SNB-19 CNS 93.2% | U251 CNS 102% | PC-3 prostate 88.8% | SK-MEL-5 melanoma 97.8% | UACC-62 melanoma 79% | LOX IMVI melanoma 90.8% | SK-MEL-28 melanoma 97.3% | SK-MEL-2 melanoma 95.2% | EKVX NSCLC 92.7% | SN12C renal 93.2% | UO-31 renal 70.8% | TK-10 renal 94.1% | ACHN renal 94.5% | CAKI-1 renal 75.7% | CCRF-CEM leukemia 93.9% | MOLT-4 leukemia 94.4%

IP(CCCSc1n(Cc2ccc3ccccc3c2)c(-c2ccccc2)c(-c2ccccc2)[n+]1Cc1ccc2ccccc2c1)(c1ccccc1)(c1ccccc1)c1ccccc1
active: HT29 colon 2.7% | LOX IMVI melanoma 8% | SK-MEL-2 melanoma 2.52%
inactive: HCT-15 colon 94.5% | SNB-75 CNS 43% | SNB-19 CNS 16.6% | U251 CNS 10.3% | PC-3 prostate 32.1% | SK-MEL-5 melanoma 67.6% | UACC-62 melanoma 26.6% | SK-MEL-28 melanoma 32.8% | EKVX NSCLC 32% | SN12C renal 57% | UO-31 renal 70.1% | TK-10 renal 66.9% | ACHN renal 87.9% | CAKI-1 renal 77.6% | CCRF-CEM leukemia 32.5% | MOLT-4 leukemia 46.7%

CC(=O)C1=NN(c2ccc(Cl)cc2)C(=O)CN1C
inactive: HCT-15 colon 100% | HT29 colon 102% | SNB-75 CNS 106% | SNB-19 CNS 103% | U251 CNS 97.6% | PC-3 prostate 98.1% | SK-MEL-5 melanoma 102% | UACC-62 melanoma 97.7% | LOX IMVI melanoma 98.3% | SK-MEL-28 melanoma 102% | SK-MEL-2 melanoma 102% | EKVX NSCLC 95.7% | SN12C renal 102% | UO-31 renal 93% | TK-10 renal 91.2% | ACHN renal 99.4% | CAKI-1 renal 95.7% | CCRF-CEM leukemia 104% | MOLT-4 leukemia 107%
